Source: PubChem
Sampled rows, rich in hits. Any-hit rate of the full collection: about 2.4%.
POLI inh – qHTS for Inhibitors of Polymerase Iota. DNA polymerase iota (Homo sapiens), Q9UNA4. Pol iota fluorescent replication assay, 10 min. Potency, µM (top dose mostly 115 µM), actives largely listed as inhibitors. 390,000 tested, 1% active
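Pol iota at 10 nM preincubated 15 min with compounds at room temperature; reaction started with fluorescent substrate, 50 nM final. Fluorescence read kinetically at 0 and 10 min; buffer-only wells as negative control.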
TDP1 inh – qHTS Assay for Inhibitors of Tyrosyl-DNA Phosphodiesterase (TDP1); recombinant TDP1, AlphaScreen DNA substrate cleavage; Potency, µM (titrated, usually from 130 µM), actives largely listed as inhibitors; 350,000 tested, 0.28% active; AID 485290, 2010; also: nearly all actives have a fitted effect of over 40% in size
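Steps: enzyme plus compound, 15 min RT; add biotin/phosphotyrosine-FITC oligonucleotide (15 nM final), react 5 min; add donor/acceptor beads (10 ug/ml final), 10 min; read AlphaScreen. Tdp1 at 1 nM final.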
Pol eta inh – qHTS for Inhibitors of Polymerase Eta | recombinant Pol eta, fluorescent DNA replication assay | Potency, µM (titrated, usually from 114 µM), hits mostly inhibitors | DNA polymerase eta (Homo sapiens), Q9Y253 | 390,000 tested, 1.2% active
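Fluorescent replication assay: 50 nM final substrate added after a 15 min room-temperature compound preincubation with 10 nM enzyme. Signal taken at 0 min and again at 10 min.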
Pol beta inh – qHTS Assay for Inhibitors of DNA Polymerase Beta; Pol beta primer extension/strand displacement, fluorescence kinetic; AID 485314, 2010; 340,000 tested, 1.3% active; Potency, µM (series often up to 114 µM), usual class: inhibitors; P06746
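Pol beta (10 nM) and compounds were preincubated 15 min at room temperature, then 50 nM substrate (final) started primer extension/strand displacement. Reads were taken at 0 and 10 min; concentration-response data were fitted to a four-parameter Hill equation.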
Pol kappa inh – qHTS for Inhibitors of Polymerase Kappa | Potency, µM (series often up to 107 µM), usual class: inhibitors | DNA polymerase kappa (Homo sapiens), Q9UBT6 | purified Pol kappa, fluorescent DNA synthesis assay, 10 min | 400,000 tested, 0.53% active | AID 588579, 2011
Target sequence (Q9UBT6 whole entry, looked up): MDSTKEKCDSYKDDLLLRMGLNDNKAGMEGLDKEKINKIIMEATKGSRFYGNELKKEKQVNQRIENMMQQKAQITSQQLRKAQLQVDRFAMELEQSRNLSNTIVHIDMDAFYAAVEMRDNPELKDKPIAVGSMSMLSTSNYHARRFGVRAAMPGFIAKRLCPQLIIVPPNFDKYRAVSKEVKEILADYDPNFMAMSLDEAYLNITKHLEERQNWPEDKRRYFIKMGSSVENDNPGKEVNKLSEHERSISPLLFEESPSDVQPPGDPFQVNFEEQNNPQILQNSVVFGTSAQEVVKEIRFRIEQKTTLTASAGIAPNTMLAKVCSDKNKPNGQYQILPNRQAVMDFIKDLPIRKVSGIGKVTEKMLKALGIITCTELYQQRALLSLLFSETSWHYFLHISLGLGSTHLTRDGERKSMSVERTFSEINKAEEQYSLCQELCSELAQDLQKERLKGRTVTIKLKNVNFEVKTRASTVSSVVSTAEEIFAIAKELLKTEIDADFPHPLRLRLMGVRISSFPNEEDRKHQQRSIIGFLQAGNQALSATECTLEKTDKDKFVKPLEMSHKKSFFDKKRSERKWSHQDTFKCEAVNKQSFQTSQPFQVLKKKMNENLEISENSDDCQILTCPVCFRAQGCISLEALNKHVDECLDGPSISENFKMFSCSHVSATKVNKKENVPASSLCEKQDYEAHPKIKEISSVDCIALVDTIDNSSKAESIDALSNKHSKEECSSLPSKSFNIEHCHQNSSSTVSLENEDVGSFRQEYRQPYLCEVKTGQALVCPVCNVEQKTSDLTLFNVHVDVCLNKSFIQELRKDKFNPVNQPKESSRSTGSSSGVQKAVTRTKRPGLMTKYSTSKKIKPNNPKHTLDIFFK
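Enzyme at 10 nM met test compounds for 15 min at room temperature. Substrate addition (50 nM final) began the reaction, which was monitored by fluorescence at 0 and 10 min.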
Large screens that a line does not name were inactive; ! = a repeat was not active. Calls follow the shape of the dose curve; as a rule, active = well fitted curve in the direction sought with a large enough effect; inconclusive = small, poorly fitted or top-dose-only effect, or another doubt; inactive = no such curve, though single readings can be large; an effect the other way counts as inactive or inconclusive.

CC(=O)N1CCc2cc(Br)cc(S(=O)(=O)NCCc3ccc(Cl)cc3)c21	none
C=CS(=O)(=O)c1ccc(Oc2ccc(S(=O)(=O)C=C)cc2)cc1	POLI inh 10µM, Pol eta inh inconclusive
O=C1CCCC2=C1C(c1ccc(O)c(O)c1)Nc1ccc3ccccc3c12 (centres undefined)	POLI inh 79.4µM, Pol eta inh inconclusive, Pol kappa inh inconclusive (no result: TDP1 inh, Pol beta inh)
CN1/C(=C/c2cc[n+](C)c3ccccc23)C=Cc2ccccc21	Pol beta inh 31.6µM
Cc1ccc(N2C(=O)[C@@H]3[C@H](C2=O)C2c4ccccc4C=CN2[C@@H]3C(=O)c2ccco2)c(C)c1 (some centres undefined)	POLI inh inconclusive, Pol eta inh 28.2µM
COc1c2c(cc3c1C(CC(O)C(C)C)N(C)CC3)OCO2 (centres undefined)	none (no result: POLI inh, Pol eta inh, Pol beta inh, Pol kappa inh)
CCc1cccc(CC)c1NC(=O)CCS(=O)(=O)c1ccc(Br)s1	Pol beta inh 20µM
CCOC(=O)Cc1ccc(NS(=O)(=O)c2ccc(SC)cc2)cc1	none
COC(=O)N/N=C(C)/C=C/c1ccccc1	POLI inh 89µM, Pol kappa inh inconclusive (no result: TDP1 inh, Pol beta inh)
CCOc1c(Cl)cc(Cl)cc1CNCCSc1nnnn1C	none
O=C(CCS(=O)(=O)c1ccccc1)NCc1ccccc1	none
CCC(c1ccc(O)c(O)c1)C(CC)c1ccc(O)c(O)c1 (centres undefined)	POLI inh 17.8µM, Pol eta inh 79.4µM, Pol kappa inh 50.1µM (no result: TDP1 inh, Pol beta inh)
COc1ccc(NC(=O)CCS(=O)(=O)c2ccc(Br)s2)cc1	POLI inh inconclusive, Pol eta inh 50.1µM, Pol beta inh 31.6µM, Pol kappa inh inconclusive (no result: TDP1 inh)
O=C(COC(=O)c1ccc2c(c1)C(=O)N(Cc1ccncc1)C2=O)Nc1ccccc1[N+](=O)[O-]	POLI inh 22.4µM, Pol eta inh inconclusive, Pol beta inh 35.5µM
Cc1nn(-c2ccccc2)c(NC(=O)NS(=O)(=O)c2ccc(Cl)cc2)c1C#N	none (no result: POLI inh, Pol eta inh, Pol beta inh)
COc1ccc(CNC(=O)C(Cc2ccccc2)NS(=O)(=O)c2ccc3c(c2)CCN3C(C)=O)cc1 (centres undefined)	POLI inh inconclusive, Pol beta inh 25µM
CCN(Cc1ccccc1)S(=O)(=O)c1ccc2[nH]c3c(c2c1)CCCCC3	none
Cc1cc(C)c2c(NC(=O)c3ccccc3Cl)c(C(=O)NCc3ccc(Cl)cc3)sc2n1	Pol beta inh 22µM (no result: Pol eta inh)
O=C(/C=C/c1ccc(Br)o1)Nc1nccs1	POLI inh 20µM, Pol eta inh inconclusive, Pol beta inh inconclusive, Pol kappa inh inconclusive (no result: TDP1 inh)
CCOc1cc(/C=C2\C(=N)N3N=C(CC)SC3=NC2=O)ccc1OCCOc1ccc(NC(C)=O)cc1	Pol beta inh 50µM (no result: TDP1 inh)
C/C(=N/NC(=O)c1cc2ccccc2cc1O)c1ccco1	POLI inh 44.7µM, Pol beta inh 63.1µM, Pol kappa inh inconclusive
O=C(/C=C/c1ccco1)NCC(=O)N/N=C/c1ccc([N+](=O)[O-])cc1	POLI inh 40µM, Pol eta inh 45µM, Pol beta inh inconclusive, Pol kappa inh inconclusive
CNc1ccc(Br)cc(C(=O)/C=C/c2cccc(OC)c2)c1=O	POLI inh inconclusive, Pol eta inh 15.8µM, Pol kappa inh inconclusive
Cc1[nH][nH]c(=O)c1C(c1ccc(Br)cc1)c1c(C)[nH][nH]c1=O	POLI inh inconclusive
O=c1cc2nc(-c3ccccc3F)nc(SCc3ccc(Br)cc3)n2[nH]1	POLI inh inconclusive, Pol eta inh inconclusive, Pol beta inh 31.6µM, Pol kappa inh inconclusive
CC1CCN(S(=O)(=O)c2ccc(NC(=O)C3CSC4(C)CCC(=O)N34)cc2)CC1 (centres undefined)	POLI inh inconclusive, Pol eta inh 20µM (no result: TDP1 inh, Pol beta inh)
COc1ccc2c(=O)c3c(=O)n(-c4ccc(C)cc4)c(-c4ccccc4)nc3oc2c1	none (no result: POLI inh, Pol eta inh, Pol kappa inh)
CCN(CC)c1ccc(C(=C2C=CC(=[N+](CC)Cc3cccc(S(=O)(=O)[O-])c3)C=C2)c2ccc(N(CC)Cc3cccc(S(=O)(=O)O)c3)cc2)cc1	Pol kappa inh 4.23µM (no result: POLI inh, Pol eta inh, Pol beta inh)
CC(=O)c1ccc(NC(=O)c2ccc3snnc3c2)cc1	POLI inh inconclusive, Pol eta inh inconclusive, Pol beta inh 25µM (no result: TDP1 inh)
C=CN1CCCC1=O	none (no result: POLI inh, Pol eta inh, Pol beta inh)
COc1[nH]c(/N=C/c2ccco2)c(C#N)c1C#N	POLI inh 70.8µM (no result: Pol eta inh, Pol beta inh)
COc1ccc(C(=O)N/N=C(\C)c2ccc3c(c2)C2C=CCC2C(c2ccccc2)N3)cc1 (centres undefined)	none
O=C1CCc2cc(S(=O)(=O)Nc3ccc(Cl)c(Cl)c3)c(F)cc2N1	none (no result: POLI inh, Pol eta inh, Pol beta inh, Pol kappa inh)
COc1cc(/C=N/Nc2ccc(C(=O)O)cc2)ccc1O	POLI inh inconclusive, TDP1 inh inconclusive, Pol eta inh 22µM, Pol beta inh 25µM
O=C(O)c1ccc2ncsc2c1	POLI inh 4µM, TDP1 inh 45µM
COc1ccc(NC(=O)Cn2c(=O)n(Cc3nc(-c4ccccc4)no3)c(=O)c3cc4c(cc32)OCO4)c(OC)c1	none
O=c1[nH]c(=S)[nH]c2n[nH]nc12	none (no result: TDP1 inh, Pol eta inh, Pol beta inh)
NCCCC[C@H](NC(=O)[C@H](CCCN=C(N)N)NC(=O)[C@H](CO)NC(=O)[C@H](CCCN=C(N)N)NC(=O)[C@@H](N)Cc1ccc(O)cc1)C(=O)N[C@@H](Cc1ccc(O)cc1)C(=O)N[C@@H](CO)C(=O)N[C@@H](CO)C(=O)N[C@@H](Cc1c[nH]c2ccccc12)C(=O)N[C@@H](Cc1ccc(O)cc1)C(=O)O	none (no result: POLI inh, Pol eta inh, Pol beta inh)
Cc1ccc(NC(=O)Cn2ncn3c(cc4ccccc43)c2=O)cc1C	none
COc1ccccc1CNC(=O)C1CCN(S(=O)(=O)c2ccc3nc4c(c(C(=O)O)c3c2)CCCC4)CC1	POLI inh 79µM, Pol eta inh inconclusive
COc1ccccc1-c1cc2nc(C)cc(C)n2n1	Pol beta inh 89µM
O=c1c2oc3ccccc3c2n(Cc2cccc(F)c2)c(=O)n1Cc1ccco1	none
O=C(C[n+]1cccc2cc(Cl)ccc21)c1cccc([N+](=O)[O-])c1	none (no result: TDP1 inh, Pol eta inh, Pol beta inh)
COC(=O)C1=C(C)N=C2SC(C#N)=C(N)N2C1c1ccc(OC)cc1 (centres undefined)	none
COc1ccc(/C=C/C(=O)Nc2ccc(Cl)c(Cl)c2)cc1OC	none (no result: Pol eta inh)
COc1cc(/C=N/NC(=O)c2ccc(=O)[nH]n2)ccc1O	POLI inh 100µM, Pol eta inh inconclusive, Pol beta inh 20µM, Pol kappa inh inconclusive
O=C(/C=C/c1ccccc1)c1ccc2ccccc2c1	POLI inh 22µM (no result: TDP1 inh, Pol beta inh)
